The text below walks through data of PMC7862700, “An all-to-all approach to the identification of sequence-specific readers for epigenetic DNA modifications on cytosine”.

Holding throughout (assay): DAPPL (digital affinity profiling via proximity ligation, sequencing); 10 mM Tris-HCl pH 7.5, 50 mM NaCl, 1 mM DTT, 4% glycerol, room temperature, 30 min; GST-TFs on glutathione beads, 16-mer random dsDNA library, 0.1% formaldehyde crosslink after washing; high values mean tight binding
In one experiment the target is T1, FEV (Homo sapiens, UniProt Q99581 1-238).
T1 sequence: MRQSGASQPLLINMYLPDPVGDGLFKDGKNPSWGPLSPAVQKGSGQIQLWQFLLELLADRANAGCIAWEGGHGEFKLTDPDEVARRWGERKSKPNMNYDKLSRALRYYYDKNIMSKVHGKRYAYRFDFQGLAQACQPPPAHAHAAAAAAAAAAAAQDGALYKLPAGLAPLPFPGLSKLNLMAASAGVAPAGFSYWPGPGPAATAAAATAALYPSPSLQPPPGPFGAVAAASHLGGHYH
Particulars: protein: recombinant; tags: N-terminal GST; dsDNA, one strand shown. In outline: (§1)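 Binding signal is each hexamer's read frequency for a factor divided by its frequency in the tag-only sample. The factors were GST-fused human transcription factors from yeast, captured on glutathione beads, DNA-barcoded and pooled with that sample. Pools were incubated with 200 nmole of a random double-stranded 16-mer DNA library in Tris/NaCl/DTT/glycerol buffer at room temperature for 30 min, then washed, crosslinked with 0.1% formaldehyde, proximity-ligated with BsaI/T4 ligase (1 h, 37 °C), PCR-amplified and sequenced on an Illumina NextSeq500.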

The target in another experiment is ETV5 (Homo sapiens, UniProt P41161 1-510). To be noted: protein: recombinant; tags: N-terminal GST; dsDNA, one strand shown. In short, it runs like this:
as §1

A further experiment concerns the target HSF1 (Homo sapiens, UniProt Q00613 1-529). Particulars: protein: recombinant; tags: N-terminal GST; chain copies: 3; dsDNA, one strand shown. In outline:
as §1

A further experiment deals with T2, SPIC (Homo sapiens, UniProt Q8N5J4 1-248).
T2 sequence: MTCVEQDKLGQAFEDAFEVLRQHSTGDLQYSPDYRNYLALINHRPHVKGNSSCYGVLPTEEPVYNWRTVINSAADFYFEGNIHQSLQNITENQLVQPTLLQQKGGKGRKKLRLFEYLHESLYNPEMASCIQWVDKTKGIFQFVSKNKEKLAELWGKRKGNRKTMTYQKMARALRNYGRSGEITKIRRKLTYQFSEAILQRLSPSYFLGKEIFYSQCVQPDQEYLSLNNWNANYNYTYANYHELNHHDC
To be noted: protein: recombinant; tags: N-terminal GST; dsDNA, one strand shown. In outline: as §1

A further experiment deals with ELF4 (Homo sapiens, UniProt Q99607 1-663). Particulars: protein: recombinant; tags: N-terminal GST; dsDNA, one strand shown. In short, it runs like this: as §1
The target of a further experiment is T3, ELK4 (Homo sapiens, UniProt P28324-2 1-405).
T3 sequence: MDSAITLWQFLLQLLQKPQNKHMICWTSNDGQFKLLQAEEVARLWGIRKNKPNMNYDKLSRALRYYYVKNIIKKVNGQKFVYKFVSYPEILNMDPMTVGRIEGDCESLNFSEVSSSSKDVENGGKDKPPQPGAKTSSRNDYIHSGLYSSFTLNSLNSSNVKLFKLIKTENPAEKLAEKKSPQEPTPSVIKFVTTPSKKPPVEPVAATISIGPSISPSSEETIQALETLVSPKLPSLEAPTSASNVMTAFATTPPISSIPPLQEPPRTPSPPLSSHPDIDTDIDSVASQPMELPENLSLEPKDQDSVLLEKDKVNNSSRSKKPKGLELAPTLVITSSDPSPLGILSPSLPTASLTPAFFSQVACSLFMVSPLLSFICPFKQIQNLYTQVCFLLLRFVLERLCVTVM
To be noted: protein: recombinant; tags: N-terminal GST; dsDNA, one strand shown. In short, it runs like this:
as §1

The target in a further experiment is T4, ETV2 (Homo sapiens, UniProt O00321 1-342).
T4 sequence: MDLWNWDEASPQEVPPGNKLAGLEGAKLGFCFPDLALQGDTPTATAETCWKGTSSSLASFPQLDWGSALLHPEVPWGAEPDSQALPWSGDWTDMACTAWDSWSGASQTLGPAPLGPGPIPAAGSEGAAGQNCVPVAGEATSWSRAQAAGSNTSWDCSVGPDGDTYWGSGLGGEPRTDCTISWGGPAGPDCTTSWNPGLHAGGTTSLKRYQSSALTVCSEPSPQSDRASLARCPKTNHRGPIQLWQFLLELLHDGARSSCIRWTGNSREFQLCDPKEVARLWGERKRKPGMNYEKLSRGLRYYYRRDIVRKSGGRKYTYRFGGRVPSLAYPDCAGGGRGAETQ
Particulars: protein: recombinant; tags: N-terminal GST; dsDNA, one strand shown. In outline: as §1

The target in the next experiment is T5, ELF3 (Homo sapiens, UniProt P78545 1-371).
T5 sequence: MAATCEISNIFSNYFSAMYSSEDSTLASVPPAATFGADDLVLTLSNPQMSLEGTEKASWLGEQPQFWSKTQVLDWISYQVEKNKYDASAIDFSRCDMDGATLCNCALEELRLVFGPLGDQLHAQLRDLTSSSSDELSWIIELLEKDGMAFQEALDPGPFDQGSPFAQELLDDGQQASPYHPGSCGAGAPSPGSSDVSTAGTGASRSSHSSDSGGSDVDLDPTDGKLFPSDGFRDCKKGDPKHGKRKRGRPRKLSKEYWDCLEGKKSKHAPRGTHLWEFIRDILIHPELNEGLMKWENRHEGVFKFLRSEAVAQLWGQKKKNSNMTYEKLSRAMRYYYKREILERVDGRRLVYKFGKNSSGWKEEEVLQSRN
Particulars: protein: recombinant; tags: N-terminal GST; dsDNA, one strand shown. In short, it runs like this:
as §1

Another experiment addresses CRX (Homo sapiens, UniProt O43186 1-299). Particulars: protein: recombinant; tags: N-terminal GST; dsDNA, one strand shown. In short, it runs like this: as §1
A further experiment addresses ETV1 (Homo sapiens, UniProt P50549 1-477). To be noted: protein: recombinant; tags: N-terminal GST; dsDNA, one strand shown. In short, it runs like this:
as §1

Another experiment deals with T6, ERF (Homo sapiens, UniProt P50548 1-548).
T6 sequence: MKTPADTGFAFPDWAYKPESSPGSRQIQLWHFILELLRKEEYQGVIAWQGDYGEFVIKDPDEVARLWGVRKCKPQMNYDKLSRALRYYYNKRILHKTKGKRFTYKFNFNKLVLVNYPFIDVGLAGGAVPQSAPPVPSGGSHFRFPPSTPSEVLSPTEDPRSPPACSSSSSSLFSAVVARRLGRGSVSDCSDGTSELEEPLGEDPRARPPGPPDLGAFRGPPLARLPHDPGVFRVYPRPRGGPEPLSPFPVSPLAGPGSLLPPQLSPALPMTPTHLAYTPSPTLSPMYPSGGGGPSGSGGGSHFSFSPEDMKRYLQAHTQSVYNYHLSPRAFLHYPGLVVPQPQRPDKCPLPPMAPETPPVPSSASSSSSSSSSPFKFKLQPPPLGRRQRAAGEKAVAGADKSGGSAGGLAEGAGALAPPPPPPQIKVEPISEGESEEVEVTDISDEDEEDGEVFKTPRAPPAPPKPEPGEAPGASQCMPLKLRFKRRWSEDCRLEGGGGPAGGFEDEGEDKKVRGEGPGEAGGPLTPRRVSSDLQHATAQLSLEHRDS
Particulars: protein: recombinant; tags: N-terminal GST; dsDNA, one strand shown. In outline: as §1

For a further experiment, the target named is T7, ETV3L (Homo sapiens, UniProt Q6ZN32 1-361).
T7 sequence: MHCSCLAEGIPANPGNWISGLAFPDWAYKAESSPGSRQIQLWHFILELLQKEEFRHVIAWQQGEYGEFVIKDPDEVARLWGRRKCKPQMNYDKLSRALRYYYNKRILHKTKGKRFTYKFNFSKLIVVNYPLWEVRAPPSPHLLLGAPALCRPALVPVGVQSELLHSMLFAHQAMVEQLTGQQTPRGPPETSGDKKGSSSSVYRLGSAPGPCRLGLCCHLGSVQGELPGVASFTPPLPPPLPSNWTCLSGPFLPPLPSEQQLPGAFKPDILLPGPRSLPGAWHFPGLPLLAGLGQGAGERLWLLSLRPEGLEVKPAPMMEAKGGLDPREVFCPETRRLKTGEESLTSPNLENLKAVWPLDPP
Particulars: protein: recombinant; tags: N-terminal GST; dsDNA, one strand shown. In outline:
as §1

In another experiment the target is T8, ETS2 (Homo sapiens, UniProt P15036 1-469).
T8 sequence: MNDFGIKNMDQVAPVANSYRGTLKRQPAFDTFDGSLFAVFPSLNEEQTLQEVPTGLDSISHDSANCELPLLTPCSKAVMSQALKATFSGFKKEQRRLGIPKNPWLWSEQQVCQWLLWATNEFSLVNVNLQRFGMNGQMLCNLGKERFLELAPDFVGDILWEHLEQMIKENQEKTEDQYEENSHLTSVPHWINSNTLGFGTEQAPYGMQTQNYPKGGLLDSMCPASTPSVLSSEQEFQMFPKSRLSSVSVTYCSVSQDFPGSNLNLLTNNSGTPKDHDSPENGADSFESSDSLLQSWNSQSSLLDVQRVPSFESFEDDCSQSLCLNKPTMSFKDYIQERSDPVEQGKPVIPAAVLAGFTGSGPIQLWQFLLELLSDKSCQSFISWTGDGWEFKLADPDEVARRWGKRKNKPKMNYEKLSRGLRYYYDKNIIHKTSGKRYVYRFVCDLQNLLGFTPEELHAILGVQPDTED
Particulars: protein: recombinant; tags: N-terminal GST; dsDNA, one strand shown. In outline:
as §1

A further experiment deals with T9, SPDEF (Homo sapiens, UniProt O95238 1-335).
T9 sequence: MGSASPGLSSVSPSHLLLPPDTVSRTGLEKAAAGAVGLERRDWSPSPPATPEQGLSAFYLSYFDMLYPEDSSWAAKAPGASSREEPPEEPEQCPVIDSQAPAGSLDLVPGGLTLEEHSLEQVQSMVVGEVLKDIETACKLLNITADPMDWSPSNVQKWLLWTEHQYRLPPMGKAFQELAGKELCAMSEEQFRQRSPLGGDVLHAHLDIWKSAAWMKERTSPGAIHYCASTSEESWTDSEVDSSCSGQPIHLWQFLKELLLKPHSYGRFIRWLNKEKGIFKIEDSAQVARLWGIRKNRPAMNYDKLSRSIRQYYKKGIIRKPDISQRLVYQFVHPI
To be noted: protein: recombinant; tags: N-terminal GST; dsDNA, one strand shown. In short, it runs like this:
as §1

The next experiment addresses T10, ETV7 (Homo sapiens, UniProt Q9Y603 1-341).
T10 sequence: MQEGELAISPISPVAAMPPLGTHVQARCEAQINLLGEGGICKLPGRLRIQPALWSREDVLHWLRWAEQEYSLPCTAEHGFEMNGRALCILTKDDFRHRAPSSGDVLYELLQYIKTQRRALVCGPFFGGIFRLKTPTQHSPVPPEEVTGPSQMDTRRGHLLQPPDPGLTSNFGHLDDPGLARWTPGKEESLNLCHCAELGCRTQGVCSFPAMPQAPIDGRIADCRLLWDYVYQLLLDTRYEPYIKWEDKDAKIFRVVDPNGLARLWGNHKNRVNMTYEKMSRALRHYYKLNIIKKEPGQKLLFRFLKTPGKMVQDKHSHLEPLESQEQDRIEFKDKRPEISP
Particulars: protein: recombinant; tags: N-terminal GST; dsDNA, one strand shown. In short, it runs like this:
as §1

In a further experiment the target is T11, ELF5 (Homo sapiens, UniProt Q9UKW6-2 1-255).
T11 sequence: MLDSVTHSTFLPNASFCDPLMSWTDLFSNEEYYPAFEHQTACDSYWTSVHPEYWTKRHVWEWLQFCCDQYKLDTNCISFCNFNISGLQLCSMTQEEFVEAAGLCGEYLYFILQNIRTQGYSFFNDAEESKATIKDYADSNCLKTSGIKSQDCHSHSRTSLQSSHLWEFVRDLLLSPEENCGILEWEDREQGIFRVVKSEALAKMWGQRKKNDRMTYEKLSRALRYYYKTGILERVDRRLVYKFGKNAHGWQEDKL
Particulars: protein: recombinant; tags: N-terminal GST; dsDNA, one strand shown. In short, it runs like this: as §1

The target in another experiment is T12, ETV3 (Homo sapiens, UniProt P41162-2 1-143).
T12 sequence: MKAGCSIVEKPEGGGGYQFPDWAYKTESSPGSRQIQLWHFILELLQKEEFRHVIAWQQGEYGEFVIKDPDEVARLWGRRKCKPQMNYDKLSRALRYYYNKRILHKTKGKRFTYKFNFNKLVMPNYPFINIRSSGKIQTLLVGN
Particulars: protein: recombinant; tags: N-terminal GST; dsDNA, one strand shown. In outline:
as §1

For another experiment, the target named is ETV6 (Homo sapiens, UniProt P41212 1-452). To be noted: protein: recombinant; tags: N-terminal GST; dsDNA, one strand shown. In short, it runs like this: as §1
Sequence of ETV6 (P41212 whole entry): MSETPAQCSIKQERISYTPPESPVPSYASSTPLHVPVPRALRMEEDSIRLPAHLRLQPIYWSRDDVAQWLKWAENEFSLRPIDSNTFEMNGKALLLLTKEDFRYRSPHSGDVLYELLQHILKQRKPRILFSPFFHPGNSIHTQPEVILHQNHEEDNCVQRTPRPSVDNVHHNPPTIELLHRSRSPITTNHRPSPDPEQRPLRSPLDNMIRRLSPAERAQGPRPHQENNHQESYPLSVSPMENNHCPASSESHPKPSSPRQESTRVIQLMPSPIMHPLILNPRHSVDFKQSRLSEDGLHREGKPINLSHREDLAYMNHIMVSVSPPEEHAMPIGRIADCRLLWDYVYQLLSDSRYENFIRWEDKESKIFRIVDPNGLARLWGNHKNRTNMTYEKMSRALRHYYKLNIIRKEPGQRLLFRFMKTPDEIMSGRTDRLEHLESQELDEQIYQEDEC

Sequence of CRX (O43186 whole entry): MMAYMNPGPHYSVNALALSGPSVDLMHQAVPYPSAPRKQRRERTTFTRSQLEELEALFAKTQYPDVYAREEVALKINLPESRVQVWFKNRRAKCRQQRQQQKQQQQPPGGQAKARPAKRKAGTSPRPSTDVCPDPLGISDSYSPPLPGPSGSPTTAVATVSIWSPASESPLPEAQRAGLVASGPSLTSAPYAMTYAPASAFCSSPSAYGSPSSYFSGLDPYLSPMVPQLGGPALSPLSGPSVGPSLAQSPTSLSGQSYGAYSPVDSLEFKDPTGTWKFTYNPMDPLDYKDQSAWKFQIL
Sequence of ELF4 (Q99607 whole entry): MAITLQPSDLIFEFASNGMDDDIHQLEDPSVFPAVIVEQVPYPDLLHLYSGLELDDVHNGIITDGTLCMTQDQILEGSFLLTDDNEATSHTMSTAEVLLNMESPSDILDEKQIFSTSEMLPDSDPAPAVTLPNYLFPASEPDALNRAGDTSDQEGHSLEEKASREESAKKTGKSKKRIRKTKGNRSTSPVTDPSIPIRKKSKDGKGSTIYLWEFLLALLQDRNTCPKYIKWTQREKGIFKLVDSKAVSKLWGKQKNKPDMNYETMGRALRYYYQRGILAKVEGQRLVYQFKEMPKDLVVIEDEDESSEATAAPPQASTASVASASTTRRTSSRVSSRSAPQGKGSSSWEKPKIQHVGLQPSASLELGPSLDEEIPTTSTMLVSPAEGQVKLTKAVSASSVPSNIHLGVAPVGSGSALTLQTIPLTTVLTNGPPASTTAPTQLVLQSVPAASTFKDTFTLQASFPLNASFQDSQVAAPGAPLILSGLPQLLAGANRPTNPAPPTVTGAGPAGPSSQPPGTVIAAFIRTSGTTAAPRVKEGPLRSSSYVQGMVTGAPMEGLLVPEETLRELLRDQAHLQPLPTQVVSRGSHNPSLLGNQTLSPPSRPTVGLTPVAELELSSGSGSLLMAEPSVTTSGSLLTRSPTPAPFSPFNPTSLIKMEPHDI
Sequence of HSF1 (Q00613 whole entry): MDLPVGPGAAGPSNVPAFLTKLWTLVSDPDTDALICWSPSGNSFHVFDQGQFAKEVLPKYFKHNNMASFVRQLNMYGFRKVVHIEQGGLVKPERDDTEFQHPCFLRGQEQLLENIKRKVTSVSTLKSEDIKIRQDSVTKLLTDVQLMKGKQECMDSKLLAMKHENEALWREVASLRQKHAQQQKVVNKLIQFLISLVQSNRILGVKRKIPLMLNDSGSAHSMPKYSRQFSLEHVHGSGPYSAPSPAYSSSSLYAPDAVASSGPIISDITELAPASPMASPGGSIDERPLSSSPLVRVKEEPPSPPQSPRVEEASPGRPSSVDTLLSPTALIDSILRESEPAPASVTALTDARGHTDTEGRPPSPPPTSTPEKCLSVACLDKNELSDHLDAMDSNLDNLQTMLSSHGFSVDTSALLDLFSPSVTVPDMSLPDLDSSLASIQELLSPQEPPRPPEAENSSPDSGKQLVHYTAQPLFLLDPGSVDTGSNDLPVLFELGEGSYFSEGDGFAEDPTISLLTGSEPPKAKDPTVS
Sequence of ETV1 (P50549 whole entry): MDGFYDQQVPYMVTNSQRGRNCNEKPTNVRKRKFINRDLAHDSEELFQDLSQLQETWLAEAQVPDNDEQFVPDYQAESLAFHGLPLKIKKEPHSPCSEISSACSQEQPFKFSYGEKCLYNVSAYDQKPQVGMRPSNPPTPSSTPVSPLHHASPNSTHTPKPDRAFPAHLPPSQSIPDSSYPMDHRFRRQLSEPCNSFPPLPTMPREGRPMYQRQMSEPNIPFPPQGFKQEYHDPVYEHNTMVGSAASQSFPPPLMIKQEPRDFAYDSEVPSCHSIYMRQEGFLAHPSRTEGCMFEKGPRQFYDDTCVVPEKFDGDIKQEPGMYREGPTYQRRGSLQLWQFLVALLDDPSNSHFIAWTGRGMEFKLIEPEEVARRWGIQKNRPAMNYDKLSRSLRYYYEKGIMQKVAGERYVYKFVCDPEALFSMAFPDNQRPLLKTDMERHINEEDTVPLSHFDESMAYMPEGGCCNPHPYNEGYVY
Sequence of ETV5 (P41161 whole entry): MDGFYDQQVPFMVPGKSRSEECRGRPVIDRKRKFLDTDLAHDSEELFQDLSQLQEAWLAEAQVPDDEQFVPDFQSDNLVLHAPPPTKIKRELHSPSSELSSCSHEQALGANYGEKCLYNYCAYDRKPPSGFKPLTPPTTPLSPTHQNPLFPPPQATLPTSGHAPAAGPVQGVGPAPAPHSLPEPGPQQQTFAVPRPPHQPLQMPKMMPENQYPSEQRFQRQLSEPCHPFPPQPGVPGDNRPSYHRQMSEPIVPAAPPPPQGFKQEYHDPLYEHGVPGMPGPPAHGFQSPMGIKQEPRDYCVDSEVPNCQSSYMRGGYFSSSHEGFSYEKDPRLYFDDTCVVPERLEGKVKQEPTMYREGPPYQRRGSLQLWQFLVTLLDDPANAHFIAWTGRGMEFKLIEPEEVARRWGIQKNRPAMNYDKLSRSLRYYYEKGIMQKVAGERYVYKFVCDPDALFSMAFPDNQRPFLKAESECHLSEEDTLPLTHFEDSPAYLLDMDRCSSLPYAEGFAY

Turning to TTCAGG, the binding signal with FEV is 1.05 fold enrichment (6-mer frequency, TF over GST control); with ETV5 it was 1.13 fold enrichment (6-mer frequency, TF over GST control); in the experiment with HSF1 it was 1.22 fold enrichment (6-mer frequency, TF over GST control); with SPIC, 1.13 fold enrichment (6-mer frequency, TF over GST control); in the experiment with ELF4, 1.11 fold enrichment (6-mer frequency, TF over GST control); with ELK4 it was 1.19 fold enrichment (6-mer frequency, TF over GST control). The binding signal with ETV2 is 1.14 fold enrichment (6-mer frequency, TF over GST control); with ELF3 it was 1.07 fold enrichment (6-mer frequency, TF over GST control); with CRX it was 1.01 fold enrichment (6-mer frequency, TF over GST control); in the experiment with ETV1, 1.15 fold enrichment (6-mer frequency, TF over GST control); in the experiment with ERF, 1.15 fold enrichment (6-mer frequency, TF over GST control); with ETV3L, 1.1 fold enrichment (6-mer frequency, TF over GST control). For the same sequence, the binding signal with ETS2 is 1.12 fold enrichment (6-mer frequency, TF over GST control); in the experiment with SPDEF it was 1.25 fold enrichment (6-mer frequency, TF over GST control); with ETV7 it was 1.15 fold enrichment (6-mer frequency, TF over GST control); with ELF5, 1.15 fold enrichment (6-mer frequency, TF over GST control); with ETV3, 1.1 fold enrichment (6-mer frequency, TF over GST control); with ETV6, 1.11 fold enrichment (6-mer frequency, TF over GST control).
